Source: PubChem BioAssay AID2806 (Sanford-Burnham Center for Chemical Genomics, 2010)
The whole screen tested about 330,000 compounds, of which about 660 (0.2%) were called active. This is one part of a sample in which actives are shown more often than they occur.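 Rule for the calls: active = inhibition of at least 40% at 10 µM in the primary screen; inactive = the rest.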

System: intestinal alkaline phosphatase [Mus musculus]
Test: inhibitors of mouse IAP, primary screen, biochemical, luminescence, uHTS (AID 2806);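 note: plate controls were DMSO with enzyme for no effect and no enzyme wells for full effect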
Conditions: purified mouse IAP, CDP-Star luminescence, 30 min; at 10 µM; active compounds read high

Q: For NS(=O)(=O)c1ccc(-c2ccc(/C=C3\SC(=O)NC3=O)o2)cc1, which inhibition is on record?
A: 55.1% (active)

Q: CC(C)S(=O)(=O)c1csc(NC(=O)Nc2ccc(Cl)cc2)c1Cl was tested. Which inhibition did it give?
A: -190% (inactive)

Q: For O=S(=O)(c1ccc(NC(=S)NN=C(C2CC2)C2CC2)cc1)N1CCOCC1, which inhibition is on record?
A: 37.7% (inactive)

Q: With CCCCC(=O)Nc1ccc2c(c1)C(=O)NC2=O as the compound, how does the inhibition read?
A: 7% (inactive)

Q: Cn1c2c(c(=O)n(C)c1=O)C1c3ccccc3OCC1C(C)(C)O2 (stereo unspecified) was tested. Which inhibition did it give?
A: 8.7% (inactive)

Q: Which inhibition does the source give for COc1ccccc1C1C(C(N)=O)=C(C)Nc2nc(CCCO)nn21 (stereo unspecified) here?
A: -1.6% (inactive)

Q: Oc1cc(O)c2c(c1)OC(c1ccc(O)c(O)c1)C(O)C2 (stereo unspecified) was tested. Which inhibition did it give?
A: 75.1% (active)

Q: FC(F)(F)c1nnc2c3ccccc3c(Cl)nn12 was tested. Which inhibition did it give?
A: -3.6% (inactive)

Q: Which inhibition does the source give for O=C(/C=C/Nc1ccc(S(=O)(=O)Nc2cnc3ccccc3n2)cc1)c1cccnc1 here?
A: 10% (inactive)

Q: How did the inhibition turn out when COc1cccc(/C=N\NC(=O)C2=NNC(=O)C2C)c1O (stereo unspecified) was run?
A: 61.4% (active)

Q: For CCNC(=O)N1CCN(S(=O)(=O)c2ccc3c(c2)OCCCO3)CC1, which inhibition is on record?
A: -17.6% (inactive)

Q: Which inhibition does the source give for O=C(c1cc2ccccc2o1)N1CCN(S(=O)(=O)c2ccc(Cl)s2)CC1 here?
A: -5.4% (inactive)

Q: How did the inhibition turn out when O=C(O)c1ccccc1OCc1ccccc1Cl was run?
A: 6.6% (inactive)

Q: CCc1nnc(SCc2cccc(F)c2)nc1CC was tested. Which inhibition did it give?
A: 4.4% (inactive)

Q: With Cc1nn(C)c(C(=O)NNC(=S)NC2CCCCC2)c1Cl as the compound, how does the inhibition read?
A: 16.2% (inactive)

Q: How did the inhibition turn out when Cc1nc2sccn2c(=O)c1S(=O)(=O)NCCc1ccccc1 was run?
A: -1.1% (inactive)

Q: How did the inhibition turn out when CC(=O)Nc1ccc(C(=O)/C=C/c2ccc[nH]2)cc1 was run?
A: 1.1% (inactive)

Q: With O=c1[nH]c(=S)[nH]c2[nH]c(=S)[nH]c12 as the compound, how does the inhibition read?
A: 73.3% (active)

Q: For Cc1ccc(N=C2NC(=O)/C(=C/C=C/c3ccco3)S2)cc1C, which inhibition is on record?
A: 56% (active)

Q: Cc1ccccc1CN1C[C@@H]2C[C@@H](c3ccc4nsnc4c3)N3CCC[C@@]23C1=O was tested. Which inhibition did it give?
A: 4% (inactive)

Q: With NC(=O)c1ccc(Nc2ccc3c(c2)CCC3)c([N+](=O)[O-])c1 as the compound, how does the inhibition read?
A: 11.2% (inactive)

Q: For CC(C)(C)NC(=O)NC(=O)COC(=O)Cn1c(C(F)(F)F)nc2ccccc21, which inhibition is on record?
A: 3.3% (inactive)

Q: For O=C(N1CCCCC1)N1CCN(C(=O)N2CCCCC2)CC1, which inhibition is on record?
A: -1.7% (inactive)

Q: Which inhibition does the source give for CCCC(=O)Nc1ccc(C(=O)N/N=C/c2ccc[nH]2)cc1 here?
A: 40.9% (active)

Q: Cc1ccccc1CN1CCC(C(=O)Nc2ccc(Oc3cccnc3)cc2)CC1 was tested. Which inhibition did it give?
A: -39.6% (inactive)

Q: For CCOC(=O)C(NS(=O)(=O)c1ccc(C)cc1)(C(F)(F)F)P(=O)(OCC(C)C)OCC(C)C (stereo unspecified), which inhibition is on record?
A: 2.8% (inactive)
